Common to all, as to assay: NCI-60 one-dose screen, 48 h (100 = growth as untreated, 0 = no growth, -100 = all killed)
In one experiment the test system is SK-MEL-2 melanoma. The following applies: 10 µM unless noted.
For another experiment, the system named is EKVX NSCLC. Conditions: 10 µM unless noted.
A further experiment deals with SN12C renal. The following applies: 10 µM unless noted.
The next experiment concerns UO-31 renal. Conditions: 10 µM unless noted.
A further experiment relates to TK-10 renal. Conditions: 10 µM unless noted.
Another experiment concerns CAKI-1 renal. The following applies: 10 µM unless noted.
The next experiment concerns A498 renal. The following applies: 10 µM unless noted.
Another experiment has as its system CCRF-CEM leukemia. The following applies: 10 µM unless noted.
A further experiment has as its system MOLT-4 leukemia. The following applies: 10 µM unless noted.
For a further experiment, the system named is SR leukemia. The following applies: 10 µM unless noted.
A further experiment deals with RPMI-8226 leukemia. The following applies: 10 µM unless noted.
In another experiment the test system is OVCAR-8 ovarian. Conditions: 10 µM unless noted.
Another experiment concerns OVCAR-5 ovarian. Conditions: 10 µM unless noted.
The next experiment relates to SK-OV-3 ovarian. Conditions: 10 µM unless noted.
The next experiment relates to IGROV1 ovarian. Conditions: 10 µM unless noted.
Another experiment has as its system OVCAR-3 ovarian. The following applies: 10 µM unless noted.
The subject of the next experiment is HS 578T breast. The following applies: 10 µM unless noted.
Another experiment concerns NCI/ADR-RES ovarian. The following applies: 10 µM unless noted.
In another experiment the test system is OVCAR-4 ovarian. The following applies: 10 µM.
For the next experiment, the system named is ACHN renal. Conditions: 10 µM unless noted.

The structures appear in SMILES notation. This is part of a sample that, as a whole, favours compounds with a hit. Of some 83,000 tested, about 20% had one in any assay.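 Results are percent growth after 48 hours of single-concentration exposure. 100 means growth as in untreated cells, lower positive values show inhibition; negative values down to -100 show cell death.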 A number with no mark means an inactive call. Calls of active or inactive are those of the source. The calls were made as follows: active = growth percent below 10; inactive = the rest.

On to `O=C(Nc1ccc(Oc2ccc(F)cc2)c(Cl)c1)c1cnccn1`, for which the growth in the experiment on SK-MEL-2 melanoma is 53.6%; with EKVX NSCLC, 78%; in the experiment with SN12C renal, 69.8%; in the experiment with UO-31 renal it was 65%; in the experiment on TK-10 renal, 85.8%; in the experiment with CAKI-1 renal it was 49.7%. Besides, the growth in the experiment on A498 renal is 67.7%; with CCRF-CEM leukemia, 64.1%; in the experiment with MOLT-4 leukemia it was 45.1%; with SR leukemia, 49.3%; in the experiment with RPMI-8226 leukemia, 80.4%; in the experiment on OVCAR-8 ovarian it was 71.4%. Further, the growth in the experiment on OVCAR-5 ovarian was 81.1%; in the experiment with SK-OV-3 ovarian, 100%; in the experiment with IGROV1 ovarian, 62.6%; in the experiment on OVCAR-3 ovarian it was 43.6%; in the experiment on HS 578T breast, 62.4%; in the experiment on NCI/ADR-RES ovarian it was 40.8%.

As for `Nc1cc(N)c(N=Nc2ccc(S(=O)(=O)O)cc2)cc1N=Nc1ccc(-c2ccc(N=Nc3ccc(O)c(C(=O)O)c3)cc2)cc1`, the growth with SK-MEL-2 melanoma was 103%; with EKVX NSCLC it was 97.1%; in the experiment on SN12C renal, 102%; in the experiment with UO-31 renal, 79.8%; in the experiment on TK-10 renal, 142%; in the experiment on CAKI-1 renal, 90%. Also, the growth in the experiment with A498 renal is 108%; in the experiment on CCRF-CEM leukemia, 98%; in the experiment on MOLT-4 leukemia it was 102%; with SR leukemia, 110%; in the experiment with RPMI-8226 leukemia, 99.2%; in the experiment on OVCAR-8 ovarian it was 100%. Also, the growth in the experiment with OVCAR-5 ovarian was 108%; in the experiment with OVCAR-4 ovarian, 103%; in the experiment on SK-OV-3 ovarian, 100%; in the experiment with IGROV1 ovarian it was 104%; in the experiment with HS 578T breast, 105%; in the experiment on NCI/ADR-RES ovarian it was 98.9%.

For `CC(C)C1=NOC(=O)C1=Cc1cn(-c2cccnc2)nc1-c1ccccc1`, the growth is 111% in the experiment with SK-MEL-2 melanoma; 100% with EKVX NSCLC; 87.5% in the experiment on SN12C renal; 89.7% in the experiment with UO-31 renal; 101% with TK-10 renal; 78% in the experiment on CAKI-1 renal. Moreover, the growth is 99.2% with A498 renal; 11.4% in the experiment with CCRF-CEM leukemia; 11.8% in the experiment with MOLT-4 leukemia; -22.5% (active) in the experiment with SR leukemia; -16.6% (active) in the experiment on RPMI-8226 leukemia; 89.9% with OVCAR-8 ovarian. Besides, the growth in the experiment on OVCAR-5 ovarian is 100%; in the experiment with OVCAR-4 ovarian it was 103%; in the experiment on SK-OV-3 ovarian, 104%; with IGROV1 ovarian, 102%; in the experiment with OVCAR-3 ovarian, 108%; in the experiment with HS 578T breast it was 106%. In the experiment with NCI/ADR-RES ovarian, the growth is 110%.

As for `Cn1cc(-c2nnc(-c3cn(C)c4ncc(Br)cc34)s2)c2cc(Br)ccc21`, the growth was 101% in the experiment with SK-MEL-2 melanoma; 69.2% in the experiment on EKVX NSCLC; 94.5% in the experiment on SN12C renal; 79.8% in the experiment with UO-31 renal; 108% in the experiment on TK-10 renal; 73.9% with CAKI-1 renal. In addition, the growth is 52.6% with A498 renal; -27.5% (active) in the experiment on CCRF-CEM leukemia; 97.3% with MOLT-4 leukemia; 100% in the experiment on SR leukemia; 87.4% with RPMI-8226 leukemia; 96.1% in the experiment on OVCAR-8 ovarian. Further, the growth in the experiment with OVCAR-5 ovarian was 88.6%; in the experiment on OVCAR-4 ovarian, 93.8%; with IGROV1 ovarian, 73.9%; in the experiment on OVCAR-3 ovarian, 100%; with HS 578T breast, 89.3%; with NCI/ADR-RES ovarian, 102%.

Turning to `CCc1cccc(Cl)c1`, the growth with SK-MEL-2 melanoma is 118%; with EKVX NSCLC it was 105%; in the experiment on SN12C renal it was 90.6%; in the experiment with UO-31 renal, 85.3%; in the experiment on TK-10 renal, 107%; in the experiment with CAKI-1 renal, 108%. The growth was 120% in the experiment on A498 renal; 88.2% with CCRF-CEM leukemia; 98.1% in the experiment with MOLT-4 leukemia; 103% in the experiment on SR leukemia; 101% in the experiment on RPMI-8226 leukemia; 104% in the experiment with OVCAR-8 ovarian. For the same compound, the growth in the experiment with OVCAR-5 ovarian is 105%; with SK-OV-3 ovarian, 107%; in the experiment on IGROV1 ovarian it was 100%; with OVCAR-3 ovarian, 110%; in the experiment with HS 578T breast, 118%; in the experiment on NCI/ADR-RES ovarian, 103%.

In the case of `O=S(=O)(NCc1ccccc1)c1ncnc2nc[nH]c12`, the growth in the experiment on SK-MEL-2 melanoma is 118%; with EKVX NSCLC it was 111%; in the experiment on SN12C renal it was 108%; in the experiment with UO-31 renal, 93.8%; with TK-10 renal, 115%; with ACHN renal, 105%. Also, the growth in the experiment with A498 renal is 124%; with MOLT-4 leukemia it was 93.3%; with SR leukemia, 105%; with RPMI-8226 leukemia, 99.2%; in the experiment on OVCAR-8 ovarian, 87.2%; with OVCAR-5 ovarian, 106%. Besides, the growth is 108% in the experiment on SK-OV-3 ovarian; 119% in the experiment with IGROV1 ovarian; 111% in the experiment on OVCAR-3 ovarian; 116% with HS 578T breast; 97.4% with NCI/ADR-RES ovarian.

Consider `COc1c(B(O)O)cccc1-c1nc2ccc3[nH]ncc3c2c2c1CCC2`, for which the growth in the experiment on SK-MEL-2 melanoma is 58.2%; in the experiment with EKVX NSCLC, 47.9%; in the experiment with SN12C renal it was 74.3%; in the experiment with UO-31 renal, 23.5%; with TK-10 renal, 36.4%; in the experiment with CAKI-1 renal it was 16.6%. The growth in the experiment on A498 renal was 34.7%; in the experiment on CCRF-CEM leukemia, 64.2%; with MOLT-4 leukemia, 61.6%; in the experiment on SR leukemia, 67.8%; with RPMI-8226 leukemia, 60.1%; in the experiment on OVCAR-8 ovarian it was 61.2%. Also, the growth in the experiment on OVCAR-5 ovarian is 89.9%; in the experiment with OVCAR-4 ovarian, 80.7%; in the experiment on IGROV1 ovarian, 42%; in the experiment with OVCAR-3 ovarian, 89.8%; in the experiment with HS 578T breast it was 17.7%; with NCI/ADR-RES ovarian it was 81.4%.

Turning to `O=S(=O)(NCCNc1nccc(-c2c(-c3cccc(F)c3)nc3occn23)n1)c1ccc(C(F)(F)F)cc1`, the growth was 92.2% in the experiment with SK-MEL-2 melanoma; 84.2% with EKVX NSCLC; 84.8% with SN12C renal; 57.1% in the experiment on UO-31 renal; 97.5% with TK-10 renal; 68.9% with CAKI-1 renal. The growth is 78% with A498 renal; 84% with CCRF-CEM leukemia; 52.9% in the experiment on MOLT-4 leukemia; 88.3% in the experiment with SR leukemia; 75.5% in the experiment with RPMI-8226 leukemia; 87.5% with OVCAR-8 ovarian. The growth was 102% in the experiment on OVCAR-5 ovarian; 87.6% with OVCAR-4 ovarian; 79.5% with SK-OV-3 ovarian; 77% in the experiment with IGROV1 ovarian; 99.1% in the experiment on OVCAR-3 ovarian; 74.3% in the experiment on HS 578T breast. In addition, in the experiment on NCI/ADR-RES ovarian, the growth is 95.5%.

The values above are taken from PubChem BioAssay (NCI).
